What all share (test): DAPPL (digital affinity profiling via proximity ligation, sequencing); 10 mM Tris-HCl pH 7.5, 50 mM NaCl, 1 mM DTT, 4% glycerol, room temperature, 30 min; GST-TFs on glutathione beads, 16-mer random dsDNA library, 0.1% formaldehyde crosslink after washing; high values mean tight binding
What all share (settings): protein: recombinant; tags: N-terminal GST; dsDNA, one strand shown

One test addresses T1, FLI1 (Homo sapiens, UniProt Q01543 1-452).
T1 sequence: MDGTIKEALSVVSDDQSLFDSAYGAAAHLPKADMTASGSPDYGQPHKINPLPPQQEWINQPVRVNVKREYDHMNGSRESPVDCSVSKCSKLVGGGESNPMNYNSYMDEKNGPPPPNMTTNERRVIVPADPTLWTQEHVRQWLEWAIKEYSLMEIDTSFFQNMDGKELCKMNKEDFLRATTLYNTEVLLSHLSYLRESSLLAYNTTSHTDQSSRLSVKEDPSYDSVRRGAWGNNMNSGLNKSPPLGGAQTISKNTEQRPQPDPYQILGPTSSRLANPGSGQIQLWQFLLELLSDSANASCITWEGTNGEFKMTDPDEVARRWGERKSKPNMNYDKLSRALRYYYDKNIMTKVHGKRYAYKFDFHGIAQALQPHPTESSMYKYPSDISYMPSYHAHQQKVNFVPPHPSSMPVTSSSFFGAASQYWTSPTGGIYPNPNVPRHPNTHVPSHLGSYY
The method in brief:
(§1)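 A tag-only sample was pooled with DNA-barcoded human transcription factors that had been expressed in yeast as GST fusions and captured on glutathione beads. The pools were incubated for 30 min at room temperature with 200 nmole of a random double-stranded 16-mer DNA library in Tris/NaCl/DTT/glycerol buffer, then washed, crosslinked with 0.1% formaldehyde, proximity-ligated (BsaI/T4 ligase, 1 h, 37 °C), PCR-amplified and sequenced on an Illumina NextSeq500. Binding signal is each hexamer's read frequency for a factor divided by its frequency for the tag-only sample.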

In a further test the target is T2, ELK1 (Homo sapiens, UniProt P19419 1-428).
T2 sequence: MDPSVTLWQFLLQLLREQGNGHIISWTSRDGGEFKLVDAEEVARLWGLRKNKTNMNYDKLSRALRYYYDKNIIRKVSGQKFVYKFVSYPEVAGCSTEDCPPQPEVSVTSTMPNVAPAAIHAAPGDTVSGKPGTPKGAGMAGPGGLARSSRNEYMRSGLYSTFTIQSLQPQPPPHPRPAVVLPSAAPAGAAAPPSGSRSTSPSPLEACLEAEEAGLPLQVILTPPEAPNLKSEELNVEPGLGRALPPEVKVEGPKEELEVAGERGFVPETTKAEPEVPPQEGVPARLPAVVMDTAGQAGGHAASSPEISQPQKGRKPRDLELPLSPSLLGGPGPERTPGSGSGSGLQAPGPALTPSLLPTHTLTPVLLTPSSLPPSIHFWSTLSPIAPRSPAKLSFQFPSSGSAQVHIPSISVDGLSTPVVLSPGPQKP
The method in brief: as §1

The target in a further test is ELF1 (Homo sapiens, UniProt P32519 1-619). The method in brief: as §1
A further test addresses SPIB (Homo sapiens, UniProt Q01892 1-262). The method in brief: as §1
The next test deals with ETV5 (Homo sapiens, UniProt P41161 1-510). The method, boiled down: as §1
The target in the next test is T3, SPIC (Homo sapiens, UniProt Q8N5J4 1-248).
T3 sequence: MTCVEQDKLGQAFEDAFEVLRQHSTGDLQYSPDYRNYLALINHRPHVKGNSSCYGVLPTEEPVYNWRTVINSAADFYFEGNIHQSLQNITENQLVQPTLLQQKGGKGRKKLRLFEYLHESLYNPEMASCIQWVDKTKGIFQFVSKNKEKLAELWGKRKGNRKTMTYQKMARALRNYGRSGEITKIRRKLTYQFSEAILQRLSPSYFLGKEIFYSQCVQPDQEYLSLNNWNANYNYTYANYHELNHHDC
The method in brief:
as §1

The target in a further test is T4, SPDEF (Homo sapiens, UniProt O95238 1-335).
T4 sequence: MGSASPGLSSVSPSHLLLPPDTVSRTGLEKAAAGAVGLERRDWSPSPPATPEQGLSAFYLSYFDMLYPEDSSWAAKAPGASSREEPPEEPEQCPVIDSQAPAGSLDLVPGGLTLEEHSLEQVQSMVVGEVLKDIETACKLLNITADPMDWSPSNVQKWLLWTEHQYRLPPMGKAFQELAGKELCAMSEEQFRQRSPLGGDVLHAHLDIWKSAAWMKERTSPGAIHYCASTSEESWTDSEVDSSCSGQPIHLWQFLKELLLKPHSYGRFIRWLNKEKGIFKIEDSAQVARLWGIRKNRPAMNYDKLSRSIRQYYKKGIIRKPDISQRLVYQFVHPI
The method, boiled down:
as §1

The target of a further test is T5, ETV3 (Homo sapiens, UniProt P41162-2 1-143).
T5 sequence: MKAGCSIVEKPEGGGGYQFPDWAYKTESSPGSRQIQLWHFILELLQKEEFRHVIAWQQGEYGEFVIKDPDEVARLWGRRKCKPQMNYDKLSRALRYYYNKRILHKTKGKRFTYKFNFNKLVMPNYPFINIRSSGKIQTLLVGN
The method, boiled down:
as §1

The next test concerns the target T6, GABPA (Homo sapiens, UniProt Q06546 1-454).
T6 sequence: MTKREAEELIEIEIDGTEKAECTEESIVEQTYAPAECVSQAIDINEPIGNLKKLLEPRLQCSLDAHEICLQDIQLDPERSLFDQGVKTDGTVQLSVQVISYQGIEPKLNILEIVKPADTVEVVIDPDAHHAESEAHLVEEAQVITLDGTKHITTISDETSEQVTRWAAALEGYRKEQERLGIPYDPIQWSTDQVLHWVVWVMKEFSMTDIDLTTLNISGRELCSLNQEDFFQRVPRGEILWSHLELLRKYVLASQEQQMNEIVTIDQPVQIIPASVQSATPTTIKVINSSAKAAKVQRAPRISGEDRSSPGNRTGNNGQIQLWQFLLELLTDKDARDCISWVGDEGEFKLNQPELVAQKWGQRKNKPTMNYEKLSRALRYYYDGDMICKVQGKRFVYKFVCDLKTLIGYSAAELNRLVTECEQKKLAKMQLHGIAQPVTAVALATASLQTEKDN
The method, boiled down:
as §1

The target in another test is T7, EHF (Homo sapiens, UniProt Q9NZC4 1-300).
T7 sequence: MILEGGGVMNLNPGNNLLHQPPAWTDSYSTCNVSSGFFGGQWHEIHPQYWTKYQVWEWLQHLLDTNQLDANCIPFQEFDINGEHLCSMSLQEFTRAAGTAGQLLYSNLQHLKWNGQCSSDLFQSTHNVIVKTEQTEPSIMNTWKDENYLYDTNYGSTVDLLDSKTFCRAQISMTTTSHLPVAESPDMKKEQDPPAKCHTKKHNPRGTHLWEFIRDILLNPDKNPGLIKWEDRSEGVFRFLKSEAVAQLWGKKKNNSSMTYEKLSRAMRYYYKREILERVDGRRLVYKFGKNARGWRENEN
The method in brief: as §1

The target in a further test is SPI1 (Homo sapiens, UniProt P17947 1-270). The method, boiled down: as §1
For another test, the target named is T8, FEV (Homo sapiens, UniProt Q99581 1-238).
T8 sequence: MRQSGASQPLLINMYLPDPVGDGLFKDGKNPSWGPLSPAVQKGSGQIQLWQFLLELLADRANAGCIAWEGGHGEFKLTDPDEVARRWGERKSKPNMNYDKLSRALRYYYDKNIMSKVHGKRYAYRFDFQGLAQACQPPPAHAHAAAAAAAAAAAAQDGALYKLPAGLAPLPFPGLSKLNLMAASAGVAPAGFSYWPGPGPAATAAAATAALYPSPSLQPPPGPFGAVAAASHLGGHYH
The method in brief: as §1

The target in a further test is ETV1 (Homo sapiens, UniProt P50549 1-477). The method, boiled down: as §1
The target of the next test is T9, ETV3L (Homo sapiens, UniProt Q6ZN32 1-361).
T9 sequence: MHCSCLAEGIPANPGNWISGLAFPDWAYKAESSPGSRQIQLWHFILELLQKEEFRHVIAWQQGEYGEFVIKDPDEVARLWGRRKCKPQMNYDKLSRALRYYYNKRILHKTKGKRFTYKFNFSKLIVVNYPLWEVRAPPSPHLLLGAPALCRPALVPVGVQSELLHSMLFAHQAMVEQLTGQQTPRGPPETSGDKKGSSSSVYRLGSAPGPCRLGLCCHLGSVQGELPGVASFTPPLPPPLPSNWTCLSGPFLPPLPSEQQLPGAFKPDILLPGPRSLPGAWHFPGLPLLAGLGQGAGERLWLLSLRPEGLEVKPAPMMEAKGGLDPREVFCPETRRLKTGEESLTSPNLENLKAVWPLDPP
The method, boiled down:
as §1

The next test concerns the target T10, ELF5 (Homo sapiens, UniProt Q9UKW6-2 1-255).
T10 sequence: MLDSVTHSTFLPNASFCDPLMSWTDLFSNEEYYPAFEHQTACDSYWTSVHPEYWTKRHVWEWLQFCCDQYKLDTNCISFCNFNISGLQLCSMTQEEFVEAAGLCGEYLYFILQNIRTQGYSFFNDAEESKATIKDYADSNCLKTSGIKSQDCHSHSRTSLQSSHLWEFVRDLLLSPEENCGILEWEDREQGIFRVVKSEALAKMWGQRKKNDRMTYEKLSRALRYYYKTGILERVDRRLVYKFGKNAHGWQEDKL
The method, boiled down:
as §1

A further test addresses ETV6 (Homo sapiens, UniProt P41212 1-452). The method in brief: as §1

Sequence of ETV5 (P41161 whole entry): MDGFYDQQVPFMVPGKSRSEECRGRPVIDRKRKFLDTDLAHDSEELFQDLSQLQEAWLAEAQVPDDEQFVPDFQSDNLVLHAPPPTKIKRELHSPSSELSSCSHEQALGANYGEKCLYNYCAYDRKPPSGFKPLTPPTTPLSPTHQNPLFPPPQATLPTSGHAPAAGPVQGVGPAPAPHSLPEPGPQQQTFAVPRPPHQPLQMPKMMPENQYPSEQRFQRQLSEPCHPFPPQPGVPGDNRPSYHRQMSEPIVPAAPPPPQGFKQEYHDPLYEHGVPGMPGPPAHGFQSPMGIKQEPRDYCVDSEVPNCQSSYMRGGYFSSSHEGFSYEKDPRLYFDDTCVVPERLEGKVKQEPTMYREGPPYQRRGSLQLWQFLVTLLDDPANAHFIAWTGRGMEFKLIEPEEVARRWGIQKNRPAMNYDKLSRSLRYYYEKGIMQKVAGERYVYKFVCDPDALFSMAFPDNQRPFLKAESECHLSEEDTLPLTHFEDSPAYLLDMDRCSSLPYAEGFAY
Sequence of ELF1 (P32519 whole entry): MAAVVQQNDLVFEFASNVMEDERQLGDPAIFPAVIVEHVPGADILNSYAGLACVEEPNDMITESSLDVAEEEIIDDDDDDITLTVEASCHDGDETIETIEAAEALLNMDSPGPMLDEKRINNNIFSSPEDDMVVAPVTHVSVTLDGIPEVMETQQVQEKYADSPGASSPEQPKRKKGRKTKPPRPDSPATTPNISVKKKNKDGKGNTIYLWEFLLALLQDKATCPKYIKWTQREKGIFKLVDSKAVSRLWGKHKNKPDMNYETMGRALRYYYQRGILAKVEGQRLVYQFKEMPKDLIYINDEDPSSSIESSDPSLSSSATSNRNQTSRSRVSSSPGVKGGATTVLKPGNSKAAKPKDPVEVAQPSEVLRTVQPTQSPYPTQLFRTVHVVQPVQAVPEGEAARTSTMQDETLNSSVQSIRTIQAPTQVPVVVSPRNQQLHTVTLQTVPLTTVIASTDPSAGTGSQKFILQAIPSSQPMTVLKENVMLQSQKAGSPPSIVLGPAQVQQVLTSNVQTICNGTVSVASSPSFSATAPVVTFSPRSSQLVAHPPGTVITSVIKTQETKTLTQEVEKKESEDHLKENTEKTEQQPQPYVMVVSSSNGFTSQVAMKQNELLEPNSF
Sequence of ETV1 (P50549 whole entry): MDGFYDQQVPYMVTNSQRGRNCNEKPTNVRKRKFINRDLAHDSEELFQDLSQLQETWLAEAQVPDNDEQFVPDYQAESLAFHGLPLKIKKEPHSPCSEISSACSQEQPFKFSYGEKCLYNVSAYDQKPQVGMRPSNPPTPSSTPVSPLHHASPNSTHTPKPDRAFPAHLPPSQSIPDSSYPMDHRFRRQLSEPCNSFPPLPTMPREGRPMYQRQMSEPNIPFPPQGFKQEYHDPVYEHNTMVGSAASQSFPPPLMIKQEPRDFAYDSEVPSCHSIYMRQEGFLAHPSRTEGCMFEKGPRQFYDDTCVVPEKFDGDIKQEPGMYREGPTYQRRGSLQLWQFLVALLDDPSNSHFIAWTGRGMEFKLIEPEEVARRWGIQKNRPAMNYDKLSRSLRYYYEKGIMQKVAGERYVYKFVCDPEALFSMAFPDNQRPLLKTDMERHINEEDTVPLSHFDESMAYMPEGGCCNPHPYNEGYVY
Sequence of SPIB (Q01892 whole entry): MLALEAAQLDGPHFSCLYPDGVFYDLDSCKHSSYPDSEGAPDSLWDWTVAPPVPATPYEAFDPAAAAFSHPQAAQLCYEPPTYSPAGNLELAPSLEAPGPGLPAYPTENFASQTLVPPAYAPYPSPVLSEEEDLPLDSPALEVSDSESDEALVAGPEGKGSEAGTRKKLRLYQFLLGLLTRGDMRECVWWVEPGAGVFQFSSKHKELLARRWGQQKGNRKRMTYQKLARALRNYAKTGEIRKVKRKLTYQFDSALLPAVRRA
Sequence of ETV6 (P41212 whole entry): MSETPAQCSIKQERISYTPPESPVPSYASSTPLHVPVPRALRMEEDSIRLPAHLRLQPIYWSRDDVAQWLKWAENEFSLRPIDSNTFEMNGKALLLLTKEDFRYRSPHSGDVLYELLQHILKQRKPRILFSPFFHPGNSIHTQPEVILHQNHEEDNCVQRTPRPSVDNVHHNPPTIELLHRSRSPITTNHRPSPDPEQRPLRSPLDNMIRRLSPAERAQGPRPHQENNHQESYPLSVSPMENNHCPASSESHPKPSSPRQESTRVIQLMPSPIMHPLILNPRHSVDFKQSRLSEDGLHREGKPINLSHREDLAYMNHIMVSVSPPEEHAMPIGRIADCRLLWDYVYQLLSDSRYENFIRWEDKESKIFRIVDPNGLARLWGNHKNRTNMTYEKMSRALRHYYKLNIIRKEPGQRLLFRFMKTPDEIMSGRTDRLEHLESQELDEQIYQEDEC

GGTATG: the binding signal with FLI1 was 1.01 fold enrichment (6-mer frequency, TF over GST control); with ELK1, 1.03 fold enrichment (6-mer frequency, TF over GST control); with ELF1, 1.01 fold enrichment (6-mer frequency, TF over GST control); with SPIB, 1.02 fold enrichment (6-mer frequency, TF over GST control); in the test with ETV5, 1.01 fold enrichment (6-mer frequency, TF over GST control); in the test with SPIC, 1.22 fold enrichment (6-mer frequency, TF over GST control). In addition, the binding signal with SPDEF was 1.02 fold enrichment (6-mer frequency, TF over GST control); with ETV3, 1.02 fold enrichment (6-mer frequency, TF over GST control).

In the case of ACTGTA, the binding signal with FLI1 was 1 fold enrichment (6-mer frequency, TF over GST control); in the test with ELK1, 1.09 fold enrichment (6-mer frequency, TF over GST control); with GABPA, 1.03 fold enrichment (6-mer frequency, TF over GST control); with ELF1 it was 1.08 fold enrichment (6-mer frequency, TF over GST control); in the test with EHF, 1.11 fold enrichment (6-mer frequency, TF over GST control); in the test with SPI1 it was 1.09 fold enrichment (6-mer frequency, TF over GST control). Besides, the binding signal with FEV is 1 fold enrichment (6-mer frequency, TF over GST control); with ETV5, 1.08 fold enrichment (6-mer frequency, TF over GST control); with SPIC, 1.24 fold enrichment (6-mer frequency, TF over GST control); in the test with ETV1, 1.02 fold enrichment (6-mer frequency, TF over GST control); with ETV3L, 1.01 fold enrichment (6-mer frequency, TF over GST control); in the test with SPDEF, 1.02 fold enrichment (6-mer frequency, TF over GST control). For the same sequence, the binding signal with ELF5 is 1.07 fold enrichment (6-mer frequency, TF over GST control); in the test with ETV3, 1 fold enrichment (6-mer frequency, TF over GST control); in the test with ETV6 it was 1.03 fold enrichment (6-mer frequency, TF over GST control).

The record behind these values is paper PMC7862700, “An all-to-all approach to the identification of sequence-specific readers for epigenetic DNA modifications on cytosine”.
